Source: PubChem BioAssay
A selection: hits, their analogues and other compounds. The true share with any hit is near 3.2%.
CHT block: inhibitors of human choline transporter CHT | High affinity choline transporter 1 (Homo sapiens), Q9GZV3 | CHT-expressing cells, membrane potential dye, choline response; hits give low values | B-score at 10 µM | actives 0.86% (n = 310,000) | AID 488975, 2010;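 active = B-score over 3 SD under the library average, and starting fluorescence ratio not unusually high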;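 note: choline stimulus applied at its EC90 after an EC20 pre-addition; B-score computed on integrated fluorescence ratio after choline addition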
TMEM16A inh: TMEM16A chloride channel inhibitors, primary screen, cell-based, HTS. Anoctamin-1 (Mus musculus), Q8BHY3. actives 1.2% (n = 310,000). HEK293 TMEM16A/YFP iodide influx fluorescence, ionomycin. normalized B-score (activity score, 25-100; higher = stronger inhibition) at 10 µM;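 active = ratio plate-corrected score three or more library SD toward inhibition, starting fluorescence score within five deviations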;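 note: score derived from kinetic fluorescence span divided by baseline fluorescence per well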
CHT PAM: CHT positive allosteric modulators, primary screen, cell-based, membrane potential dye, choline EC20. High affinity choline transporter 1 (Homo sapiens), Q9GZV3. CHT-expressing cells; hits give high values; LV-AA mutant CHT in HEK293 cells. B-score at 10 µM. actives 0.49% (n = 310,000). AID 488977, 2010;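 active = initial fluorescence not abnormally high and integrated response B-score, plate-corrected, over 3 SD above library mean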
HDAC3 inh: HDAC3 deacetylase inhibitors, primary screen, biochemical, fluorescence, cell-free homogeneous | Histone deacetylase 3 (Homo sapiens), O15379 | recombinant HDAC3, fluorogenic peptide/trypsin coupled | inhibition, % at 8.3 µM | actives 0.15% (n = 320,000); in the data active = inhibition above about 26%, passing the limit was not always enough; inconclusive = no clear call, values can overlap the other calls
PHOSPHO1 block: PubChem AID 1565; recombinant PHOSPHO1, absorbance phosphatase assay; actives 1.1% (n = 290,000); Phosphoethanolamine/phosphocholine phosphatase (Homo sapiens), Q8TCT1; inhibition, % at 13.3 µM; in the data active = inhibition above about 60%
Target sequence (Q8TCT1 whole entry, looked up): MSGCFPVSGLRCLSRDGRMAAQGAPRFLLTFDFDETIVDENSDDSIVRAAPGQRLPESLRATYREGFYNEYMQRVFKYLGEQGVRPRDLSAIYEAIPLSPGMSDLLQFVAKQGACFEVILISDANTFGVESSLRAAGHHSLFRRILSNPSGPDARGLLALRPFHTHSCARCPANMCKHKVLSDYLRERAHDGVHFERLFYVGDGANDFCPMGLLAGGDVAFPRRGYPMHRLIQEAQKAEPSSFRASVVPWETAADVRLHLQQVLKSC
ANO1 activ: TMEM16A chloride channel activators or potentiators, primary screen, cell-based, HTS; Anoctamin-1 (Mus musculus), Q8BHY3; HEK293 TMEM16A/YFP-H148Q/I152L, iodide quench fluorescence; hits give low values; B-score at 10 µM; actives 0.3% (n = 340,000);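 active = fluorescence-ratio B-score plate-corrected deviation score at least 3 library SD below zero, with starting fluorescence score within 5 deviations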;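 note: channel opened by trigger with iodide after compound preincubation; score built on the fluorescence ratio of max minus min over baseline; more negative score means more quench and so TMEM16A activation or potentiation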
TMEM16A reconf: TMEM16A chloride channel inhibitors, confirmation, cell-based, re-confirmation; inhibition, % at 10 µM; HEK293 TMEM16A/YFP-H148Q, iodide quench fluorescence; ionomycin added to raise cell calcium; shares compounds with TMEM16A inh; actives 39% (n = 2,300); AID 652189, 2013;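 active = mean duplicate percent inhibition, scaled so buffer wells are 0 and the reference blocker 100, over three buffer SD above buffer mean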
TMEM16A Ca cntr: calcium mobilization in TMEM16A/YFP HEK293 cells, confirmation, counter-screen for TMEM16A inhibitor project. actives 2% (n = 2,300). Fluo4 calcium mobilization. calcium response (% of ionomycin), % at 10 µM. shares compounds with TMEM16A inh;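 active = duplicate-averaged calcium signal over 20% of the ionomycin maximum, relative to buffer baseline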;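 note: each well's signal is peak minus trough fluorescence divided by its pre-addition baseline; 0% = buffer wells and 100% = ionomycin wells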
Parental YFP cnt: iodide YFP quench changes in parental YFP-HEK293, counter-screen for TMEM16A inhibitor project, cell-based. shares compounds with TMEM16A inh. ionomycin. YFP ratio F(max-min)/F0 at 10 µM. 2,300 tested, under 10 active;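 active = yellow fluorescent protein signal ratio exceeding the buffer control mean by over 5 SD of those controls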;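 note: ratio is mean of duplicate wells from kinetic YFP trace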
ClC-1 rat inh: ClC-1 chloride channel inhibition, selectivity assay for TMEM16A inhibitor project, cell-based, voltage-dependent ClC-1; shares compounds with TMEM16A inh; CHO ClC-1-YFP, iodide influx fluorescence quench; iodide control reads 0, buffer control 100; ratio percent, % at 10 µM; 2,300 tested, under 10 active; AID 652236, 2013;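 active = duplicate-mean ratio percent above the mean of iodide-only control wells, which defines zero, plus 5 of their SD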;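 note: higher percent means stronger block of ClC-1 iodide influx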
Starred values were filed as active, the others as inactive.

What do the screens show for `COc1ccccc1NC(=O)COc1ccc(/C=N/NC(=O)CSCc2ccc(Cl)cc2)cc1`?
CHT block: inactive; TMEM16A inh: 100*; CHT PAM: inactive; HDAC3 inh: 1.6; PHOSPHO1 block: 46.0; ANO1 activ: inactive; TMEM16A reconf: 18.5%*; TMEM16A Ca cntr: inactive; Parental YFP cnt: -1.08; ClC-1 rat inh: 3.5

How did CC(C)[C@H](NC(=O)C1CCN(S(=O)(=O)c2ccc(F)cc2)CC1)C(=O)NCc1ccncc1 do in these assays?
CHT block: inactive; TMEM16A inh: inactive; CHT PAM: inactive; HDAC3 inh: 2.0; PHOSPHO1 block: 42.2; ANO1 activ: inactive

What do the screens show for `O=C1c2nccnc2C(=O)N1Cc1ccccc1`?
ANO1 activ: inactive

How did Cc1ccc(/C=C/C(=O)OCC(=O)Nc2ccccc2Sc2ccccc2)cc1 do in these assays?
CHT block: inactive; TMEM16A inh: inactive; CHT PAM: inactive; HDAC3 inh: 2.3; PHOSPHO1 block: -4.6; ANO1 activ: inactive

What do the screens show for `CC1CCCCN1C(=O)C1CCCCN1S(=O)(=O)c1cccc([N+](=O)[O-])c1` (centres undefined)?
CHT block: inactive; TMEM16A inh: inactive; CHT PAM: inactive; HDAC3 inh: 2.1; PHOSPHO1 block: 28.1; ANO1 activ: inactive

What do the screens show for `CC(C)(C)OC(=O)NCc1ccc(NC(=O)c2nc[nH]c2C(=O)N[C@@H](Cc2ccccc2)C(=O)OC(C)(C)C)cc1`?
CHT block: inactive; TMEM16A inh: inactive; CHT PAM: inactive; HDAC3 inh: 9.8; PHOSPHO1 block: 34.3; ANO1 activ: inactive

How did Cc1cc(C)c(OCC(=O)OCCNC(=O)c2cccnc2)c(C)c1 do in these assays?
CHT block: inactive; TMEM16A inh: inactive; CHT PAM: inactive; PHOSPHO1 block: -16.4; ANO1 activ: inactive

Results for CCOC(=O)c1ccc(NC(=S)N2CCSC2c2ccc(Br)cc2)cc1 (centres undefined) ?
CHT block: inactive; TMEM16A inh: 25*; CHT PAM: inactive; HDAC3 inh: 4.6; PHOSPHO1 block: 13.5; ANO1 activ: -6.5*; TMEM16A reconf: 81.5%*; TMEM16A Ca cntr: inactive; Parental YFP cnt: -1.07; ClC-1 rat inh: -2.0

How did COCCNC(=O)c1ccc2c(=O)n(Cc3ccco3)c(SCC(=O)NC3CCCCC3)nc2c1 do in these assays?
CHT block: inactive; TMEM16A inh: inactive; CHT PAM: inactive; HDAC3 inh: 1.1; PHOSPHO1 block: 24.0; ANO1 activ: inactive; TMEM16A reconf: inactive; TMEM16A Ca cntr: inactive; Parental YFP cnt: -1.02; ClC-1 rat inh: -5.5

What do the screens show for `Cn1c(Cc2ccccc2)nnc1SCC(=O)Nc1cccc(S(=O)(=O)NC2=NCCCCC2)c1`?
CHT block: inactive; TMEM16A inh: inactive; CHT PAM: inactive; HDAC3 inh: -1.2; PHOSPHO1 block: 24.1; ANO1 activ: inactive
